The full ranking holds about 33,000 sequences; the median of “E-score (-0.5 to 0.5)” is about -0.04, and the highest 2% start at about 0.36. The sample holds the highest values, similar sequences and a random draw of the others, so the mix is not that of the screen.
What follows are sequences tested against T1, Hmlalpha2 (UniProt P0CY09) (assay: PBM E-score (8-mer binding enrichment) (E-score (-0.5 to 0.5)); higher = stronger / more preferred TF binding). Settings: protein concentration: 200 nM; construct: GST-full length.
T1 sequence: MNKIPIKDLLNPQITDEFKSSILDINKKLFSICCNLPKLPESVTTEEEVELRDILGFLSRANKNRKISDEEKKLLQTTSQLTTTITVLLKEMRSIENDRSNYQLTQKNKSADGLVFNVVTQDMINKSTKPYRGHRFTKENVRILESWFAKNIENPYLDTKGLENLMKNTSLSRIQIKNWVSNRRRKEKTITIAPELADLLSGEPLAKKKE
Method: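 Universal 'all 10-mer' protein binding microarrays (Agilent AMADID 015681) probed with GST-tagged S. cerevisiae TFs (full-length or DBD) made by in vitro transcription/translation (PURExpress), about 100-200 nM. Bound TF was detected with fluorescent anti-GST. Each ungapped 8-mer (which stands for itself and its reverse complement) is scored by the PBM enrichment score (E-score), a modified Wilcoxon-Mann-Whitney statistic from -0.5 to +0.5, computed with the Universal PBM Analysis Suite. Scale: above 0.35 generally sequence-specific binding.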

Sequence | PBM E-score
ATTACAAG | 0.466
TCACCTGA | -0.136
GCGTGTTA | 0.46
CAGCTACC | -0.168
GCCTCTGA | -0.251
CGTGTAGA | 0.482
CGATGTAA | 0.417
TACATATA | 0.374
GGAGGCTA | -0.325
AAGAAGAT | -0.0289
ACTTAACT | 0.159
ATCGCTGC | -0.136
CCAACATA | 0.314
CTTGGTCC | -0.159
CATCAACA | 0.297
CATACCCA | 0.182
AATGTACG | 0.108
ATACGCCA | -0.109
GTCATGGA | -0.188
AGACACGG | 0.228
ATAGTTCG | 0.0279
CTGCAAAG | -0.0914
AACATAGA | 0.284
AGGCACGC | -0.188
ACTGTTCG | 0.0673

Sequence | PBM E-score
CCAAAGAA | -0.0602
GATGTTAC | 0.304
CCTCTCCG | -0.305
GTCGTGCA | 0.0844
GGGGATAA | -0.178
ACATGTTC | 0.371
CTTTGGTC | -0.0966
GAACTCTA | 0.123
TGGATACA | 0.17
CTGTACAA | 0.288
TATCCTCA | -0.113
GGCGTATA | 0.106
CATGTAAC | 0.456
AAGCGTAT | 0.0488
ATCGTGTC | 0.358
AACAAGGC | 0.219
CTACAACA | 0.283
AGGAGTGG | -0.145
AAATCTCA | -0.0212
ACATGTAT | 0.454
AAATTTAC | 0.375
ATCCGTGG | -0.229
GTATATAC | 0.155
ACTAAACA | 0.196
GAGTATAA | 0.169

Sequence | PBM E-score
ACACGACT | 0.391
CCACGACC | -0.0888
CTGACTCA | -0.179
CTGCACAC | 0.0406
CCATTGCG | -0.262
AATCTGTA | 0.186
ATGGTTAA | 0.139
CCGTTAAA | 0.125
CTTCACCA | -0.283
AAACACAC | 0.34
AATTTACA | 0.431
AGAGGTCC | -0.273
ATGTTAGA | 0.358
AACGAACC | 0.036
AATTAACT | 0.173
ACGAAAGA | -0.0344
GCTTAACA | 0.378
TCCTATCA | -0.172
GGAATAGA | -0.0449
GCCAAGAC | -0.161
ATCAACAC | 0.399
TCTACACA | 0.445
GTTTACTA | 0.356
CGGAGGCC | -0.334
AAAGGGAC | -0.2

Sequence | PBM E-score
ACATTTAC | 0.348
CTATGTAA | 0.485
AGAGTGCC | -0.257
ATCTTCTA | -0.0325
TGTATTAA | 0.413
ATCCTAAT | -0.0163
AAACATGG | 0.349
ACGCAAAA | 0.145
ATGCGTAC | 0.273
ACGCGATA | 0.324
CCTGTGAA | 0.0484
AATTCTGC | -0.061
ACACGCCT | 0.374
TTCTACAA | 0.314
GATACATC | 0.169
AACCTCGA | -0.0213
CATACCGG | -0.154
AGCAATGG | -0.0784
CCACTACA | 0.212
AGTGTAAA | 0.38
GCTGTGAA | 0.0585
CTTGATCC | -0.142
ATACACTA | 0.149
AGGCGATG | -0.128
AAATGTTG | 0.0925

Sequence | PBM E-score
CACGTAAG | 0.244
TAATTATA | 0.245
ACGATTCC | -0.04
AGCTCTTC | -0.21
CGCAATGA | 0.0708
ATTCTACA | 0.371
CGACATAG | 0.139
AGTAAACA | 0.337
CGGTAGAA | -0.175
GGTTCTCA | -0.0328
ACTCTACT | 0.0373
ACACAACA | 0.381
ATGCTGTA | 0.136
ATACGGCA | 0.103
ATGTAGGC | 0.169
AAAATACA | 0.334
TAGATATA | 0.0377
CGTGTAAC | 0.443
CCGGACCG | -0.303
GTTCAACA | 0.367
TGACCAAA | -0.0837
TACATCTA | 0.263
ATGTAACA | 0.454
ATCCTCCA | -0.166
ATGCTGTG | 0.238

Sequence | PBM E-score
AATTACAG | 0.307
AAATGTAA | 0.394
CTACACGC | 0.428
ATGAGGAG | -0.187
GGTACATA | 0.141
TGAAAGAA | 0.129
ACATGAGA | 0.406
AAACAACA | 0.367
AGTATGTG | 0.115
AGTTACAC | 0.426
ATCTCGTA | 0.191
AAGCGGGG | -0.0783
AGATACAT | 0.388
ACGTACAA | 0.273
AGTATGTA | 0.394
GAATGTAA | 0.372
GCTCCAGA | -0.207
AAGTTTCC | 0.0351
GCATGGTA | 0.189
ATATGCCC | -0.274
GCGATGTA | 0.366
GTACCCTA | -0.0877
AGACATAT | 0.0652
AGTACACA | 0.387
AACACAAG | 0.326

Sequence | PBM E-score
CCCCTGTC | -0.152
AATCCGGT | -0.0356
GACACGTA | 0.293
CAAGTAGG | -0.0322
ACTTGTAG | 0.0979
CGTTGTAG | 0.242
CTACATAA | 0.317
ACATACAA | 0.325
ATATGTAC | 0.337
AATACATC | 0.368
CTATTCCC | -0.203
ATTTACAC | 0.479
GAACCACA | 0.0162
CTGTTAAA | 0.258
TGAAGCAA | 0.0475
GCATGATA | 0.116
TATAACGA | 0.176
GCATGGCC | -0.0405
ACTTTCGG | -0.0932
AAATGCTG | 0.229
TAATATTA | 0.379
GAAGCGGC | -0.131
AAGGCTTC | -0.116
CTTTACTA | 0.252
ACTTAACG | 0.14

Source: the supplement of paper PMC3334620
